PLK1 inh = PLK1 (human) kinase inhibition; AID 619; inhibition, % at 10 µM; 0.53% of 97,000 active; recombinant PLK1 kinase, TR-FRET peptide phosphorylation; P53350;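 active means inhibition of 50% or more in the single-concentration screen; inactive means inhibition below 50%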;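 further: 0% = DMSO max control and 100% = H-89 dihydrochloride min control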
PTPN22 act = activators of human LYP (PTPN22) phosphatase. AID 697. recombinant LYP, DiFMUP fluorescence; 0 = plate median, 100 = signal doubled. activation, % at 2 µM. 0.11% of 96,000 active. Q9Y2R2;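 active means activation at 2 µM above a set limit, the mean plus 5 SD, cut at about 37% in these data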
EphB4 ephrin blk = antagonists of human EphB4-ephrin-B2 interaction; inhibition, % at 7 µM; 0.15% of 97,000 active; P54760; EphB4 LBD / TNYL-RAW-Alexa532 peptide, fluorescence polarization;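 active means inhibition above the screen-wide mean inhibition plus 3 SD, cut at about 15% in these data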;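 further: 0% = DMSO wells and 100% = excess unlabeled TNYL-RAW peptide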
LYP inh 2 = LYP (human) phosphatase inhibition; 0.21% of 96,000 active; inhibition, % at 2 µM; Q9Y2R2; recombinant LYP catalytic domain, DiFMUP fluorescence;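 active means inhibition at 2 µM at or above a set limit, the screen mean plus 3 SD, cut at about 24% in these data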;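 further: 0% = DMSO with enzyme and 100% = enzyme fully blocked by orthovanadate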
Plk1 PBD FP = inhibitors of human Plk1 polo box domain binding; Plk1 PBD phosphopeptide binding, fluorescence polarization; inhibition, %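 (tested at about 20 µM)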; P53350; AID 693; 0.13% of 97,000 active; in the data active means inhibition above about 34%, passing the limit was not always enough
FAK inh = blocks human focal adhesion kinase activity | Q05397 | biochemical FAK kinase activity assay | inhibition, %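 (tested at 7 µM)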 | 0.84% of 97,000 active | AID 727; in the data active means inhibition above about 19%;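 further: 0% = DMSO and 100% = reference compound high control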
LYP act confirm = LYP (PTPN22) phosphatase activation confirmation. 100 tested, under 10 active. shares compounds with PTPN22 act. Recombinant LYP, DIFMUP fluorescence; zero set by plate's median compound well. activation, % at 2 µM; call rule not given here
An asterisk follows results filed as active. Only some compounds are listed: those with a hit (about 1.7% of all), similar ones and a draw of the others.

For CCOC(=O)N1CCC(n2c(SCC(=O)N3CCC(C)CC3)nc3ccccc3c2=O)CC1 the results were PLK1 inh -4, PTPN22 act -8, EphB4 ephrin blk 5, LYP inh 2 10, Plk1 PBD FP -26 and FAK inh -5.
`Cc1ccc2cc3cc(C(=O)NCCC(C)C)oc3nc2c1` gave PLK1 inh 0, PTPN22 act -12, EphB4 ephrin blk 2, LYP inh 2 10, Plk1 PBD FP -3 and FAK inh 6.
`COC(=O)c1ccc(NC(=S)NC2CCCCC2)cc1` gave PLK1 inh -15, PTPN22 act 38*, EphB4 ephrin blk 6, LYP inh 2 -33, Plk1 PBD FP 23, FAK inh -5 and LYP act confirm -1.
For C#CCn1c(S(=O)(=O)Cc2ccc(F)cc2)nc(-c2ccccc2)c1-c1ccccc1 the results were PLK1 inh -9, PTPN22 act 45*, EphB4 ephrin blk -1, LYP inh 2 -49, Plk1 PBD FP -5, FAK inh 3 and LYP act confirm -7.
For COCc1cc(C)nc2sc(C(=O)OC)c(N)c12 the results were PLK1 inh -10, PTPN22 act 1, EphB4 ephrin blk 4, LYP inh 2 -5, Plk1 PBD FP 30 and FAK inh 1.
Screening O=C1NC2CCCCC2NC1CC(=O)N1CCN(c2ccccc2)CC1 (centres undefined) returned PLK1 inh -6, PTPN22 act 10, EphB4 ephrin blk -8, LYP inh 2 -11, Plk1 PBD FP -19 and FAK inh 1.
`COc1ccc(C(=O)N2CCc3cc(OC)c(OC)cc3C2c2cccc([N+](=O)[O-])c2)cc1OC` (centres undefined) gave PLK1 inh -3, PTPN22 act 39*, EphB4 ephrin blk -5, LYP inh 2 -35, Plk1 PBD FP -18, FAK inh -11 and LYP act confirm -8.
CCOC(=O)C(Oc1ccc2c(-c3ccc(OC)cc3)cc(=O)oc2c1C)c1ccccc1 (centres undefined) was read as PLK1 inh -2, PTPN22 act 44*, EphB4 ephrin blk -1, LYP inh 2 -38, Plk1 PBD FP -6, FAK inh -4 and LYP act confirm -10.
C=CCN1C(=O)C2(/C(=C(\O)c3ccc4c(c3)OCCO4)C(=O)C(=O)N2CCCOC)c2ccccc21 (centres undefined) was read as PLK1 inh -3, PTPN22 act 5, EphB4 ephrin blk -9, LYP inh 2 -1, Plk1 PBD FP 2 and FAK inh -4.
For O=C(c1cc(-c2ccccn2)nc2c(Cl)cccc12)N1CCN(C(=O)C2CCCO2)CC1 (centres undefined) the results were PLK1 inh -6, PTPN22 act 45*, EphB4 ephrin blk -8, LYP inh 2 -46, Plk1 PBD FP -11, FAK inh 0 and LYP act confirm -3.
Screening CCOc1cccc(OCCCNCCCOC)c1 returned PLK1 inh -2, PTPN22 act 0, EphB4 ephrin blk 6, LYP inh 2 -2, Plk1 PBD FP -3 and FAK inh 0.
COc1ccc(C2=NN(C(=O)c3cccc([N+](=O)[O-])c3)C(c3cccc([N+](=O)[O-])c3)C2)cc1 (centres undefined) was read as PLK1 inh -1, PTPN22 act -4, EphB4 ephrin blk 5, LYP inh 2 8, Plk1 PBD FP -7 and FAK inh 0.
For O=C(Nc1cccnc1)c1cccnc1Cl the results were PLK1 inh -3, PTPN22 act 38*, EphB4 ephrin blk -3, LYP inh 2 -42, Plk1 PBD FP -10, FAK inh -1 and LYP act confirm -4.
For COc1cccc(SCc2noc(C(=O)NCC3CCCO3)c2C(=O)O)c1 (centres undefined) the results were PLK1 inh -21, PTPN22 act 54*, EphB4 ephrin blk 3, LYP inh 2 -49, Plk1 PBD FP -6, FAK inh 3 and LYP act confirm 2.

From PubChem BioAssay
